Compound activity: PubChem BioAssay, National Center for Advancing Translational Sciences (NCATS)
An excerpt weighted towards active compounds, which were near 12% of everything screened.
AmpC detergent: inhibitors of E. coli AmpC beta-lactamase with detergent. P00811. AmpC hydrolysis of nitrocefin, absorbance 480 nm, 0.01% Triton. Potency, µM (highest dose often 114 µM), most hits filed as inhibitors. 370,000 tested, 0.041% active; further: nearly all actives have a fitted effect of over 25% in size
Target sequence (P00811 whole entry, looked up): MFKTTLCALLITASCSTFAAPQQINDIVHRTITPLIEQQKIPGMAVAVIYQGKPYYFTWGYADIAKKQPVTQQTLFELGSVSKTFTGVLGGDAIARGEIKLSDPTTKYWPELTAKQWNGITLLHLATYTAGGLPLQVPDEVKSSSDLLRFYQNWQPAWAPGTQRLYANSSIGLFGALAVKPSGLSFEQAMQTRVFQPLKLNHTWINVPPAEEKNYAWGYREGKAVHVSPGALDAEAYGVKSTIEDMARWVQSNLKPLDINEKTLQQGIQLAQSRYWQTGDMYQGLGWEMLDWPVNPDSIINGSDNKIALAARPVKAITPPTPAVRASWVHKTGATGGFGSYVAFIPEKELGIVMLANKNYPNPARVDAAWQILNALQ
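AmpC (5.3 nM in the dispensed reagent) in 20 mM phosphate pH 7.0 with 0.01% (detergent screen) or 0.0001% Triton X-100 was preincubated with compounds for 15 min at room temperature. Nitrocefin was then added from an 800 uM solution, and hydrolysis was followed at 480 nm.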
Pf growth 48h: P. falciparum growth inhibition at 48 hours (one generation); P. falciparum luciferase growth in erythrocytes, 48 h; Potency, µM (top dose mostly 28.7 µM), most hits filed as inhibitors; 310,000 tested, 5.9% active; AID 504832
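Cell-based growth assay: transgenic P. falciparum expressing firefly luciferase, cultured in red cells within RPMI 1640 containing 0.5% w/v Albumax, 24 mM bicarbonate and gentamycin. A drop in luciferase activity indicates inhibition.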
SARS PLP yeast: blocks SARS-CoV papain-like protease in a yeast assay. S. cerevisiae expressing SARS-CoV PLpro, growth rescue. Potency, µM (doses to about 32.9 µM), actives largely listed as activators. 330,000 tested, 0.19% active. AID 485353; calls by dose curve; further: nearly all actives have a fitted effect of over 55% in size
Sm TGR block: blocks Schistosoma mansoni thioredoxin glutathione reductase. 360,000 tested, 3% active. Potency, µM (titrated, usually from 114 µM), actives largely listed as inhibitors. purified TGR, DTNB reduction, TNB absorbance 405 nm. Q962Y6; further: nearly all actives have a fitted effect of over 60% in size
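TGR 20 nM + NADPH 100 uM (dispensed conc.), cpd preinc 15 min RT; start with NADPH (500 uM addition) then DTNB (15 mM addition). Kinetic TNB absorbance, 405 nm filter. Four-parameter Hill fit across titration.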
AmpC no deterg: AmpC beta-lactamase inhibition without detergent; 330,000 tested, 0.52% active; AmpC nitrocefin hydrolysis, absorbance 480 nm, 0.0001% Triton; Potency, µM (doses to about 57.1 µM), actives largely listed as inhibitors; AID 485341; P00811; further: nearly all actives have a fitted effect of over 20% in size
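20 mM phosphate pH 7.0 + 0.01% (detergent screen) or 0.0001% Triton X-100; 5.3 nM AmpC reagent; cpd preinc 15 min RT; nitrocefin (800 uM stock) to start; A480 q20 s × 4 min; Activity was normalised to no-enzyme and no-compound control wells.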
Pf growth 96h: P. falciparum growth inhibition at 96 hours | P. falciparum luciferase reporter growth, 96 h | Potency, µM (series often up to 28.7 µM), actives largely listed as inhibitors | 320,000 tested, 6.9% active
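P. falciparum expressing integrated firefly luciferase grown in erythrocytes (2% hematocrit, 0.05% parasitemia final) with compounds for 96 hours at 37 C, 5% CO2. Growth inhibition read as loss of luminescence after adding luciferase detection reagent.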
A number is an active result; n = inactive; u = inconclusive; x = not tested or not shown; [ ] = dose if it differs, or a comment. Unless noted, the call rests on the fitted dose curve; in most records, active means well fitted curve in the direction sought with a large enough effect; inconclusive means small, poorly fitted or top-dose-only effect, or another doubt; inactive means no such curve, though single readings can be large; an effect the other way counts as inactive or inconclusive.

SMILES | AmpC detergent | Pf growth 48h | SARS PLP yeast | Sm TGR block | AmpC no deterg | Pf growth 96h
CC(C)CNS(=O)(=O)c1ccc(CCC(=O)Nc2cc(Cl)ccc2Oc2ccccc2)cc1 | n | x | n | n | n | 4.1µM
Cc1ccc(NC(=S)NCCCN2CCOCC2)cc1C | n | n | n | u | n | n
COc1cc(C(=O)NC2CC3CCCC(C2)N3CC(=O)Nc2ccccc2)cc(OC)c1OC (stereo not given) | u | u | n | u | n | n
COc1cccc(NC(=O)Cn2c(=O)n(Cc3ccc4c(c3)OCO4)c(=O)c3oc4ccccc4c32)c1 | n | x | x | n | x | x
CC(=O)c1ccc2c(c1)C1C(Cl)C(Sc3ccccc3[N+](=O)[O-])CC1C(C(=O)O)N2 (stereo not given) | u | n | n | u | n | 2.6µM
CCN(Cc1ccccc1)C(=O)Cn1c(=O)n(-c2ccccc2)c(=O)c2c1c1cc(C)ccc1n2C | n | x | x | n | x | x
CCc1ccc(CNC(=O)C2CCN(c3nc4ccccc4nc3C(F)(F)F)CC2)cc1 | n | x | x | n | x | x
COc1ccc(-n2c(SCC(N)=O)nc3sc4c(c3c2=O)CCN(C)C4)cc1 | n | u | n | n | n | 2.1µM
Cn1c(-[n+]2c(-c3ccccc3)cc(-c3ccccc3)cc2-c2ccccc2)nc2c([N+](=O)[O-])cccc21 | n | 11.7µM | n | n | n | u
Oc1c(Br)cc(Br)cc1/C=N/NC(=S)N[C@H]1CC2C=CC1C2 (stereo not given in full) | n | u | n | n | n | u
C/C=C(\C)C(=O)N1CC2(CC(c3cccc(NC(=O)COc4ccc(Cl)cc4)c3)=NO2)C[C@@H]1C(N)=O (stereo not given in full) | n | 12µM | n | n | n | u
CCCCCn1c(=O)c2ccccc2n2c(CCl)nnc12 | n | u | n | 14µM | n | u
CCOC(=O)c1sc2cccc(F)c2c1S(=O)(=O)N1CCN(c2cccc(Cl)c2)CC1 | n | x | x | n | x | x
Cc1ccc(S(=O)(=O)Nc2nc3ccccc3s2)cc1 | u | x | n | n | n | u
COc1ccc([C@H]2[C@H](C(=O)C(C)(C)C)N3N=Cc4ccccc4C3[C@]23N=C(c2ccccc2)OC3=O)cc1 (stereo not given in full) | n | 13µM | n | n | n | 9.3µM
Cc1ccc2cc(C(c3nnnn3C3CCCC3)N3CCN(c4ccccc4)CC3)c(=O)[nH]c2c1 (stereo not given) | n | u | n | 13µM | n | u
O=C(N/N=C/c1ccc(-c2ccccc2C(=O)O)o1)c1cccs1 | n | n | n | u | n | n
CCC(C)N1C(=O)/C(=C/c2c(NCCCOC(C)C)nc3c(C)cccn3c2=O)SC1=S (stereo not given) | n | 1.2µM | n | n | n | u
COc1ccccc1NC(=O)N(CCCN1CCOCC1)Cc1cc2cc3c(cc2[nH]c1=O)OCO3 | u | n | n | n | n | 8.28µM
COc1cc(NC(=O)CN(C)S(=O)(=O)c2ccc3[nH]c4c(c3c2)CCCC4)cc(OC)c1OC | n | x | x | n | x | x
Cc1ccc2[nH]c(C(=O)N/N=C/c3ccc([N+](=O)[O-])cc3)c(C)c2c1 | n | n | n | n | n | n
CCCCCCNc1ncnc2c1sc1nc(N3CCOCC3)c3c(c12)CCCC3 | n | x | x | n | x | x
CCC1Oc2ccc(C)cc2N(CC(=O)NCc2ccc(OC)cc2)C1=O (stereo not given) | n | x | x | n | x | x
CC(C)CCn1c(=O)c2ccccc2n2c(CN(C)Cc3ccccc3)nnc12 | n | u | n | n | n | 13µM
COC(=O)c1ccccc1NC(=O)NCc1ccco1 | n | n | n | n | n | x
SMILES | AmpC detergent | Pf growth 48h | SARS PLP yeast | Sm TGR block | AmpC no deterg | Pf growth 96h
CCC(=NCc1ccco1)c1c(O)n(-c2ccc(OC)cc2)c(=O)[nH]c1=O | n | n | n | n | n | n
COc1cc(C(=O)NCCSc2c(-c3ccccc3)[nH]c3ccccc23)cc(OC)c1OC | u | x | x | n | x | x
CCOc1ccc(S(=O)(=O)N2CCC(C(=O)OCc3cccc(OC)c3OC)CC2)cc1 | n | 9.28µM | n | n | n | u
Cc1ccc(SCc2nc(-c3ccc(C(=O)NCc4ccccc4Cl)cc3)oc2C)cc1 | u | x | x | n | x | x
COc1ccc(-n2ncc(S(=O)(=O)c3ccccc3)c2-c2ccc(Cl)cc2)cc1 | n | 12µM | n | n | n | u
OCCN1CCN(C(c2cccs2)c2ccc3cccnc3c2O)CC1 (stereo not given) | n | 2.08µM | n | 0.316µM | n | n
CCSc1ncc(Cl)c(C(=O)Nc2ccccc2)n1 | n | n | n | n | n | 8.28µM
Cc1ccc(OCC(=O)Oc2cccc(C)c2C)cc1 | n | n | n | n | n | 12µM
COc1ccc(CCNC(=O)CN(c2ccc(C)cc2)S(=O)(=O)c2ccc(OC)cc2)cc1 | n | x | x | n | x | x
Cc1ccc(Cl)cc1-n1c(=O)cc(N2CCN(c3ccc(F)cc3)CC2)[nH]c1=O | n | x | x | n | x | x
CCOC(=O)C1(C)/C(=N/Nc2ccc(Cl)cc2)C(=O)C(=O)N1c1ccccc1 (stereo not given) | n | n | n | 50µM | n | x
CC(C)C[C@H](N)c1nnc(S(=O)(=O)Cc2cccc(F)c2)o1 | 3.55µM | n | n | u | 4.47µM | x
Cc1ccccc1Cn1c(SCc2ccc(C(=O)NC(C)c3ccccc3)cc2)nc2ccncc21 (stereo not given) | n | x | x | n | x | x
COC(=O)C1=C(O)/C(=C\c2ccc(O)c(OC)c2)N=C1C | u | n | n | 50µM | n | x
CC(=O)c1ccc(-c2ccc(C(=O)NCC3CCCO3)o2)cc1 (stereo not given) | u | n | n | 35µM | n | n
O=C(NC1CCCCCC1)c1ccc(CS(=O)Cc2cccc(Cl)c2)o1 (stereo not given) | n | n | n | 56µM | n | u
COc1cccc(-n2nc(-c3ccnn3-c3ccc(F)cc3)c(=O)n(C)c2=O)c1 | n | x | n | n | n | 12µM
Cc1csc(C(=O)O)c1-n1cccc1 | n | n | n | n | 0.28µM | u
COc1ccc(NC(=O)C2CCCCN2N)cc1OCC(C)C (stereo not given) | n | u | n | n | n | x
Cc1ccc(-c2csc(N3CCN(c4cc5c(cc4Cl)nc(C)n5CCN4CCCCC4)CC3)n2)cc1 | n | u | n | n | n | 2.1µM
Cc1nc(C)c(-c2ccc(SCC(=O)Nc3cccc(Cl)c3)nn2)s1 | n | n | n | n | n | 13.1µM
COc1cccc(CN(Cc2ccco2)C(c2ccc(F)cc2)c2nnnn2C(C)(C)C)c1 (stereo not given) | n | 1.7µM | n | 50µM | n | u
CNc1ccc(C(=O)c2ccccc2C(=O)O)cc1[N+](=O)[O-] | n | n | n | n | n | n
C[N+]1(CCC(=O)c2ccccc2)CCCCC1 | u | u | n | n | n | u
